In the supplement of paper PMC6555819 one finds PBM binding z-score data, which are given here for 22 sequences.

The subject of this assay is RARb homodimer (NR concentration 270 nM). Nature of the assay: PBM binding z-score (relative to random genomic background probes); higher = stronger binding; sequences stand for … in GC…GCGATTGACAGCGTAGAATGAAGG
An outline of the steps: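 Regression normalization was applied to scanned fluorescence from custom Agilent 4×180K protein-binding microarrays. Before scanning, arrays were incubated 1 h with ligand-free nuclear receptor dimers, and binding was detected with antibodies against each partner (one per run). Binding z-scores use the random background probes as reference.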
Take TATGCTAGGTCAACGATGGTCAGCTAATCTGCTA: the PBM binding z-score is 3.36.
In the case of AGATGTAGGTTACATCCGGGTCATTCAGGCTATG, the PBM binding z-score was determined as 2.87.
For the sequence TCTATTAGTTGATTAGGACAACCGAAACAGCGGA, the PBM binding z-score came out at 0.549.
The sequence CTCTAAAGGTCGGTTGAGGTGAGTATACGGATAA came in with a PBM binding z-score of 2.4.
Sequence CTGACTGGGGCAAAGGTTACCATACTCAGTACGA returned a PBM binding z-score of 2.6.
The figure for CCTAGCAGGCCAGAGTCACTCAAGCATTTCGCTT is -0.596; for GATACAGGGTCAGCTAGCGGCCAGAGTATGGAAA it is 2.95.
As for CCTTACGGGTCACGAGGTTATTGCACGACGAGCG, the figure is 4.19; as for TCGAGTAGGTTAGTCGGGGCATTGAGCCAACATA, 0.349; as for CCGACTGGGGCAAAGGTTCCCATACTCAGTACGA, 0.64.
TGTCTAAGTTCAAAGGTAACGTAAGTATCCACAC displayed a PBM binding z-score of 2.69.
As for GCATATCGGTAATACAAGGTGAAAGTCCGATTGT, the figure is 0.774; as for TCTATTAGTTGAAGGGCAACCGTCGAGTCCGTTT, 1.41.
Sequence CCGACTGGGGCAAAGGTTACCGTACTCAGTACGA gave a PBM binding z-score of 2.03.
The figure for CCGACTGGAGCAAAGGTTACCATACTCAGTACGA is 2.17.
The figure for ATCTCTAGGTAAGCCTCAGTTCAGTGAAGAACGC is 0.726; for GCCTACGGGTCAAAGGTTATAGCATGAATAGAAT it is 3.15; for AGAATGAGGTTATACGTAGATCAGGGAAGAAAGT it is 1.19.
For the sequence ACTCGGAGGACAAAAGTCAGAGCTACGCCAGTGA, the PBM binding z-score amounted to 0.442.
The figure for AGTCAAAGTTCGGGACGAGGTAACGTAAAGCACG is 0.989; for CGAACTAGGTCATCCAGGACAGTGCATACATTGA it is 3.21.
The sequence AGATCGAGGGCAATGAGTTGATAGCACGGGTGGC registered a PBM binding z-score of 1.18.
